# G9a inh: G9a (human) methyltransferase inhibition | AID 504332 | Q96KQ7 | G9a H3K9 monomethylation, AlphaScreen, 2 h | Potency, µM (series often up to 102 µM), for inactives: top-dose activity, negative = inhibition, hits mostly inhibitors | 350,000 tested, 8.8% active; note: % is set by controls: 0 for no effect and ±100 for the full control effect; nearly all actives have a fitted effect of over 75% in size
# Target sequence (Q96KQ7 913-1193 limits assumed): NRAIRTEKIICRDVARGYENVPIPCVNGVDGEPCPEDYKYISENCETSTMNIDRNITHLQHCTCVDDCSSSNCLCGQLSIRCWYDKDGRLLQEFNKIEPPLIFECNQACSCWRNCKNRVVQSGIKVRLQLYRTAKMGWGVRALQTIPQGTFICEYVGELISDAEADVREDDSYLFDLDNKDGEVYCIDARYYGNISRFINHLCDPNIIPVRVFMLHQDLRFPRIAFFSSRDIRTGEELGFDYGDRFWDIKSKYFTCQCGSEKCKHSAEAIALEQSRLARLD
#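 Signal arises when biotinylated H3K9 peptide, once monomethylated, bridges streptavidin donor and antibody-captured acceptor beads. Enzyme at 20 nM was preincubated 15 min with test compounds; peptide 500 nM and SAM 20 uM then reacted for 2 h.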
# BAZ2B block: BAZ2B (human) inhibition | 360,000 tested, 4.4% active | Q9UIF8 | Potency, µM (highest dose often 114 µM), inactives show at the top dose activity change, negative = inhibition, actives largely listed as inhibitors | AlphaScreen BAZ2B-H3K14Ac peptide displacement; note: % is set by controls: 0 for no effect and ±100 for the full control effect; nearly all actives have a fitted effect of over 60% in size
#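 Inhibition is scored as reduced AlphaScreen emission. The BAZ2B/b-H3(5-23)K14Ac complex (50 nM each) in PBS pH 7.4, 0.01% Tween-20 meets compound (up to 110 uM) for 30 min at RT before bead addition.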
# GLS inh: glutaminase GLS (human) inhibition; O94925; GLS enzymatic activity, qHTS titration; Potency, µM (titrated, usually from 45.5 µM), inactives show top-dose activity change, negative = inhibition, hits mostly inhibitors; 410,000 tested, 0.21% active; note: % is set by controls: 0 for no effect and ±100 for the full control effect
#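 hKGA; 45 mM KH2PO4 pH 8.2 + 0.02% Tween-20; cpd via pin tool; 1 mM Gln soln; GluOx/HRP/Amplex Red; RT 30 min; fluor. t0 & final.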
# JMJD2A Tudor inh: JMJD2A Tudor domain (human) inhibition; O75164; AlphaScreen JMJD2A-Tudor / H3K4me3 peptide binding; Potency, µM (top dose mostly 114 µM), for inactives: at the highest dose activity change, negative = inhibition, hits mostly inhibitors; 390,000 tested, 4.4% active; AID 504339; note: % is set by controls: 0 for no effect and ±100 for the full control effect; nearly all actives have a fitted effect of over 50% in size
# HP1b binding inh: blocks HP1-beta chromodomain binding to methylated histone tails; P83916; AID 540317; Potency, µM (doses to about 114 µM), for the others: top-dose activity change, negative = inhibition, usual class: inhibitors; AlphaScreen HP1-beta / biotin-H3K9me3 peptide binding; 390,000 tested, 0.56% active; note: nearly all actives have a fitted effect of over 70% in size
# Target sequence (P83916 whole entry, looked up): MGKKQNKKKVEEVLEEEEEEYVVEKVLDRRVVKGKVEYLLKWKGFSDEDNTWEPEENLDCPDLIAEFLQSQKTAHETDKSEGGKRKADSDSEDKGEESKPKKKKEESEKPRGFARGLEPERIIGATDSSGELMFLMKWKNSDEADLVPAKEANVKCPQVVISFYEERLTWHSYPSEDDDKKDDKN
#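 Compound inhibition of the preformed complex between 50 nM HP1-beta and 50 nM biotinylated H3K9me3 peptide was read by AlphaScreen. Buffer was PBS pH 7.4 with 0.01% Tween-20. Incubations ran 30 min at room temperature, with 10 ug/mL donor/acceptor beads.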
# The depositor's hits bear a star; u = inconclusive; x = no result given; ! = not active in a repeat; [ ] = dose if it differs, or a comment. In the library only some 10% were active in any assay of this set; here they are far more common. Calls come from the whole dose curve; as a rule, active = well fitted curve in the direction sought with a large enough effect; inconclusive = small, poorly fitted or top-dose-only effect, or another doubt; inactive = no such curve, though single readings can be large; an effect the other way counts as inactive or inconclusive. Potency is the fitted concentration of half-maximal effect.
SMILES,G9a inh,BAZ2B block,GLS inh,JMJD2A Tudor inh,HP1b binding inh
C=CCN1C(=O)c2ccccc2C1(O)Cc1ccccc1 (centres undefined),-1%,-14%,-1%,-14%,59%
CCOc1cccc(=O)c2c(C)n(C)c(C)c12,-13%[59 µM],56µM*,-9%,u,-25%
Cc1cc(C(=O)COC(=O)c2ccc(Br)o2)c(C)n1C,u,u,2%,u,-30%
CNC(=S)/N=C(/Nc1ccccc1)c1ccccc1,7.9µM*,u,-20%,-18%,23%
Cc1ccc(C)c(NC(=O)CN(C)C(C)C(=O)N2CC(C)CC(C)C2)c1 (centres undefined),56µM*,-5%,-7%,-20%,48%
CCOC(=O)c1nc(Nc2ccc(C(=O)O)cc2)c2ccccc2n1,40µM*,-7%,-14%,28µM*,9%
CC1(C)Cc2c(C#N)c(N3CCN(C(=O)c4ccccc4Cl)CC3)nc(-c3ccco3)c2CS1,x,40µM*,8%,u,-14%
CCOc1ccc(-c2nnc(-c3ccncc3)o2)cc1,-30%,-36%,43%,50µM*,u
O=C(O)c1cc(N/N=C/c2ccncc2)ccc1Cl,-46%[59 µM],-2%,-26%,-7%,18%[57 µM]
CCOC(=O)CCCc1sc(N)nc1-c1[nH]c(=O)[nH]c1C,4.5µM*,6.3µM*,8%,2.2µM*,u
CC(=O)Nc1ccc(S(=O)(=O)NCC(=O)OCC(=O)N2CCN(c3ccccc3)CC2)cc1,50µM*,-27%,19%,-21%,28%
NNC(=O)[C@H](Cc1ccccc1)NC(=O)Nc1ccc2c(c1)OCCO2,0%,-6%,25%,-30%,-18%
Cc1sc2ncnc(Nc3ccccc3)c2c1C,15%[12.7 µM],11%,16%,-24%[11.4 µM],-7%
Cc1c(C)n(Cc2ccccc2)c2ccc(C(=O)NCCCN3CCOCC3)cc12,50µM*,u,3%,50µM*,-4%
CCCC(=O)Oc1c(Sc2ccc(Cl)cc2)c(C)nn1-c1ccccc1,4µM*,3%,1%,-35%,13%
CC(C)NC(=O)C1CCN(C2CCN(C(=O)c3scc4c3CCCC4)CC2)CC1,x,3%,-1%,-19%,16%
Cc1noc(C)c1CSCC(=O)N(C)CC(=O)Nc1ccc(F)c(F)c1F,-20%,4%,1%,-17%,22%
COC(=O)c1ccc(COc2ccc(/C=N/NC(N)=S)cc2)o1,50µM*,-28%,14%,-10%,23%
COc1ccc(CN2CCC(C(=O)Nc3ccc(Oc4ccccc4)nc3)CC2)cc1F,12%,-31%,6%,-25%,20%
COC(=O)N(C)c1nc2ccccc2s1,1%[59 µM],x,-2%,8%,49%
Nc1nc(SCC(=O)c2ccc(Oc3ccccc3)cc2)n[nH]1,u,-1%,16%,35µM*,u
CNCCCC12CCC(c3ccccc31)c1ccccc12,71µM*!,-1%,-12%,-28%,38%
CCCOc1ccc(C2C(=O)N(C3CCCCC3)CC(=O)N2CCCOCC)cc1OC (centres undefined),7.9µM*,5%,-11%,8%,36%
CC(c1ccccc1)n1c(-c2ccccc2F)n[nH]c1=S (centres undefined),x,-2%,-15%,22µM*,20%
COn1cnnc1-c1ccccc1,13µM*,7%,18%,-7%,27%
SMILES,G9a inh,BAZ2B block,GLS inh,JMJD2A Tudor inh,HP1b binding inh
CCOC(=O)CCNC(=O)CCNC(=O)C(c1ccccc1)c1ccccc1,-1%,-2%,4%,-1%,9%
CC(=O)Nc1ccc(NC(=O)C/C(C)=N/NC(=O)C(=O)N2CCCC2)cc1,35µM*,-32%,15%,-20%,40%
Cc1ccc(S(=O)(=O)N2CCCCC2)cc1C(=O)Nc1ccc(S(=O)(=O)Nc2ncccn2)cc1,50µM*,u,-15%,-28%,12%
COc1cccc(C(Nc2ccccn2)c2c(NC(=O)c3ccco3)sc(C)c2C)c1 (centres undefined),-26%[59 µM],u,8%,u,-26%
COc1cccc(NC(=O)CSC2=Nc3ccccc3C3=NC(CC(=O)NCc4ccccc4OC)C(=O)N23)c1 (centres undefined),16%[59 µM],-19%,-28%,-22%,23%
O=C(COC(=O)c1ccc(O)cc1O)c1ccc(Cl)cc1,-35%,-7%,6%,-26%,11%
C=CCn1c(COc2cccc3cccnc23)nnc1SCC(=O)O,-3%[59 µM],-1%,-1%,-7%,17%

# Screening results: PubChem, National Center for Advancing Translational Sciences (NCATS)
